# Pf growth 48h – P. falciparum growth inhibition at 48 hours (one generation) | AID 504832 | 310,000 compounds, 5.9% hits | P. falciparum luciferase growth in erythrocytes, 48 h | Potency, µM (titrated, usually from 28.7 µM), for the others: at the top dose activity change, negative = inhibition, usual class: inhibitors; also: potency is read from the fitted curve at half-maximal effect; % is scaled to controls: 0 for no effect and ±100 for the full control effect
#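 Read-out is firefly luciferase luminescence from an integrated reporter in P. falciparum, so falling signal marks reduced parasite growth. Infected erythrocytes were at 2% hematocrit and 0.1% parasitemia (final) in Albumax-supplemented RPMI 1640.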
# CHX counter – counter-screen hit for Shiga toxin inhibitors, cycloheximide | cell reporter, cycloheximide protein synthesis inhibition counterscreen | max response, % | 300,000 compounds, 12% hits | AID 2314; in the data active = max response mostly above about 13%, no sharp cut-off; inactive = mostly below about 14%; also: read at 38.3 µM for the half of the compounds with a filed dose; 0% is about no effect
# Shiga inhibitor – Shiga toxin inhibition; Vero cells, Shiga toxin protein synthesis inhibition reporter; inhibition, % at 38.7 µM; 290,000 compounds, 9.2% hits; AID 2315; in the data active = inhibition mostly above about 28%, no sharp cut-off; inactive = mostly below about 43%; also: 0% is about no effect
# SARS PLpro yeast – SARS-CoV PLP inhibition in yeast | 330,000 compounds, 0.19% hits | Potency, µM (doses to about 32.9 µM), without a hit: at the top dose activity, positive = growth rescue, actives largely listed as activators | S. cerevisiae expressing SARS-CoV PLpro, growth rescue; calls by dose curve; also: potency is read from the fitted curve at half-maximal effect; 0% is about no effect; nearly all actives have a fitted effect of over 55% in size
# Pf growth 96h – P. falciparum growth inhibition at 96 hour, primary screen for plastid delayed-death inhibitors. P. falciparum luciferase reporter growth, 96 h. Potency, µM (highest dose often 28.7 µM), inactives show top-dose activity change, negative = inhibition, most hits filed as inhibitors. 320,000 compounds, 6.9% hits. AID 504834; also: potency is read from the fitted curve at half-maximal effect; % is scaled to controls: 0 for no effect and ±100 for the full control effect
#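 Two parasite generations (96 h, 37 C, 5% CO2) of compound exposure in infected erythrocytes (0.05% parasitemia, 2% hematocrit). Luciferase-reporter P. falciparum; decreased luminescence indicates inhibited growth, aimed at apicoplast-acting delayed death.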
# AMA1-RON2 inh – disrupts binding of P. falciparum AMA1 to RON2 | 360,000 compounds, 0.2% hits | AlphaScreen AMA1-biotinylated RON2 peptide binding | Potency, µM (highest dose often 58.2 µM), for the others: top-dose activity change, negative = inhibition, most hits filed as inhibitors | AID 720542;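 also: potency is read from the fitted curve at half-maximal effect; 0% = vehicle wells and -100% = peptide control; nearly all actives have a fitted effect of over 45% in size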
#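 AMA1 (3D7) with his tag at 25 nM final met compounds first, then biotinylated RON2 peptide at 25 nM; detection used donor plus acceptor beads, 10 µg/mL apiece, read by AlphaScreen after 30 min at room temperature.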
# Starred values were filed as active, the others as inactive; ? = inconclusive; · = no result shown; [ ] = dose if it differs, or a comment. An excerpt weighted towards active compounds, which were near 19% of everything screened. Unless noted, calls follow the shape of the dose curve; as a rule, active = well fitted curve in the direction sought with a large enough effect; inconclusive = small, poorly fitted or top-dose-only effect, or another doubt; inactive = no such curve, though single readings can be large; an effect the other way counts as inactive or inconclusive.
SMILES,Pf growth 48h,CHX counter,Shiga inhibitor,SARS PLpro yeast,Pf growth 96h,AMA1-RON2 inh
Nc1ccc(Nc2nc(-c3cc4ccccc4oc3=O)cs2)cc1,71.1%,43.3*,115.8*,-0.7%,?,-7.5%
CCOC(=O)Cc1csc(NC(=S)NC(=O)c2ccc(F)cc2)n1,?,8.2,-2.9,3.6%,?,21.9%
CN(C)CCCn1c(N)c(S(=O)(=O)c2ccccc2)c2nc3ccccc3nc21,-17.3%,-2.5,-22.4,0.5%,-27.8%,-8.7%
C=CCn1nc2ccccc2c1OC,8.8%,·,·,-1.2%,68.4%,5.9%
O=C(Nc1ccc(NC(=O)C2CC2)cc1)c1cccs1,128.3%,43.1*,66.8*,-6.0%,10.4µM*,1.5%
c1ccc(-n2ccnc2)cc1,37.5%,-2.0,9.7,9.9%,9.5%,-13.3%
O=C(c1ccc(Cl)cc1)N1CCN(C(=O)c2ccco2)CC1,9.2%,4.4,-11.9,-5.8%,71.4%,2.1%
COCCNC(=S)N1CCc2cc(OC)c(OC)cc2C1c1cccs1 (stereo not drawn),2.94µM*,3.0,-13.8,1.2%,5.86µM*,-6.0%
C=CCn1c(CSc2nc3ccccc3s2)nnc1SCC(=O)NCc1cccnc1,?,-4.8,-3.1,12.9%,28.2%,0.9%
CCOc1ccc(-c2cc(C(=O)NCCCN3CCCC3)c3ccccc3n2)cc1,11.7µM*,11.2,15.0,0.7%,-7.0%,-11.1%
Cn1cccc1C(=O)C(=O)Nc1ccccc1,211.2%,42.6*,90.9*,-1.3%,110.6%,4.2%
O=C1NC2=C(C(=O)OC2)C(c2ccc(OC(F)(F)F)cc2)N1 (stereo not drawn),-1.9%,-1.8,6.1,-0.4%,-0.1%,8.4%
N#Cc1c(/N=C/c2ccco2)sc2c1CCC2,?,-1.2,8.5,0.1%,·,-3.7%
O=c1c(Br)c(Br)cnn1-c1ccccc1,-27.9%,-8.7,-32.1,0.6%,-2.5%,2.6%
CN(C)CCCOC1C(C(O)CO)OC2OC(C)(C)O[C@@H]21 (stereo partly drawn),-10.9%,·,·,·,-23.5%,·
O=C(N/N=C\c1cn(-c2ccccc2)nc1-c1ccccc1)c1ccc(Br)o1,9.28µM*,14.4*,79.8*,-12.3%,4.15µM*,-6.1%
CS(=O)(=O)c1ccc(NS(=O)(=O)c2ccc(Cl)c(C(=O)NCc3ccco3)c2)cc1,?,·,·,2.2%,31.6%,0.0%
CC(=O)N1N=C(c2cccc(NS(C)(=O)=O)c2)CC1c1ccc2c(c1)OCO2 (stereo not drawn),25.6%,12.6*,42.4,7.5%,-86.6%,-4.4%
CC(=O)c1cccc(NC(=O)CSCc2ccc(Br)cc2)c1,-6.7%,-1.5,-3.7,16.5%,-8.0%,-4.0%
O=c1[nH][nH]c(=O)c(Cl)c1Cl,·,·,·,·,·,7.0%
COc1ccc(CCN(C)C2CC(=O)N(c3ccccc3)C2=O)cc1OC (stereo not drawn),?,-1.6,-10.9,-4.4%,1.6%,-5.3%
CC1=NN(c2nc(-c3ccc(C)cc3)cs2)C(=O)C1N=Nc1ccccc1O (stereo not drawn),?,43.1*,50.0*,-1.3%,12.4%,46.8%
CN=Cc1c(NC)nc2c(C)cccn2c1=O,1.2%,-3.8,-4.0,-1.1%,?,-8.7%
Cc1ccc(NC2=C(Cl)C(=O)OC2OC(=O)c2ccc(C)cc2)cc1 (stereo not drawn),12.3%,7.1,18.1,-18.6%,7.8%,-18.3%
O=C(NCCn1cc(SCc2ccc(F)cc2)c2ccccc21)c1c(F)cccc1F,?,14.1*,25.2,-9.2%,?,7.2%
SMILES,Pf growth 48h,CHX counter,Shiga inhibitor,SARS PLpro yeast,Pf growth 96h,AMA1-RON2 inh
O=C(COC(=O)c1cccnc1Cl)c1ccccc1,45.7%,47.1*,70.8*,-7.9%,?,-1.8%
CC(=O)Nc1ccc2[nH]ccc2c1,28.1%,-6.1,11.2,-3.8%,15.4%,2.3%
Cc1ccc(C)c(OCc2cc(C(=O)N(C)Cc3nccs3)no2)c1,-4.4%,22.9*,52.0*,-9.7%,?,1.5%
N#C/C(=C\c1ccccc1)c1ccccn1,47.7%,31.3*,91.2*,-5.8%,60.4%,16.9%
Cc1c(Cl)cccc1-n1c(SCC(=O)NCc2cccs2)nnc1-c1ccncc1,?,-0.9,18.0,6.5%,?,-0.1%
Cc1nc(SCc2ccc(C#N)cc2)n[nH]1,6.1%,17.7*,·,1.8%,13.1µM*,5.2%
COC(=O)c1oc2ccccc2c1NC(=O)c1ccccc1O,10.4µM*,6.9,2.8,-1.7%,53.5%,-29.7%
CC(=O)Nc1c(C(=O)O)oc2ccccc12,96.5%,23.5*,40.5,0.6%,-23.9%,-6.5%
CCCn1c(-c2ccc(OC)cc2)nc2c(=O)n(C)c(=O)[nH]c21,5.3%,-6.8,-17.6,10.6%,·,-13.5%
CC(C)[C@H](NC(N)=O)C(=O)Nc1cccc([N+](=O)[O-])c1,12.9%,-3.1,-2.5,-1.5%,23.0%,-27.1%
CC(=O)Oc1ccccc1Cn1c(C)c(C(=O)NCc2ccccc2C(F)(F)F)sc1=O,·,·,·,·,·,-3.3%
CSCCC(NC(=O)c1ccccc1Br)C(=O)NCC(c1ccco1)N1CCCCC1 (stereo not drawn),?,·,·,-3.8%,9.28µM*,-1.2%
Cc1ccccc1NC(=O)CSc1nccn1Cc1ccco1,·,·,·,·,·,12.1%
CCN(CC)c1ccc(NC(=O)CN2CCN(CC(=O)Nc3ccccc3OC)CC2)cc1,-27.0%,-3.1,-5.0,0.8%,6.5%,?
Cc1ccc2cc3c(N)c(C(=O)N4CC(=O)Nc5ccccc54)sc3nc2c1,-7.3%,3.6,2.8,-0.9%,33.5%,·
COc1ccccc1CN1CCC(CNS(=O)(=O)c2cc(-c3onc(C)c3C)ccc2OC)CC1,11.7µM*,-4.8,-7.1,2.1%,?,-10.0%
Clc1ccc(-c2nc(-c3ccncc3)no2)c(Cl)c1,·,·,·,·,·,-9.1%
O=C1NC(c2ccccc2)=C(c2ccc3ccccc3n2)C(c2ccncc2)N1 (stereo not drawn),-2.6%,-3.3,-1.1,1.0%,?,-1.2%
O=C(NCc1ccccc1F)c1ccc2ccccc2n1,21.6%,8.7,13.1,-21.5%,33.0%,26.4%
O=S(=O)(c1ccc(=S)[nH]c1)N1CCCC1,·,·,·,11.4%,·,-13.6%
